In PubChem BioAssay (EPA / NIEHS):
Activity calls are given as the source filed them. How the source made its calls: active means hit-call score of the fitted dose curve at least 0.9, where 1 is the maximum; inactive means score below 0.9.

Test: ATG_TAL_CIS: Attagene CIS-FACTORIAL HepG2 Assay for human TAL Basal Promoter (AID 2282966);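 further: background control endpoint measuring basal TAL promoter reporter mRNA not a specific factor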
Details: HepG2 Attagene cis-factorial TAL promoter reporter; actives raise or lower the signal
How it was run: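 Background-control endpoint: basal TAL promoter reporter transcripts in transiently transfected HepG2, measured 24 h after dosing. Read-out by RT-PCR with fluorescent primer extension and capillary electrophoresis; gain or loss of signal fitted relative to DMSO.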

Structure (SMILES)	outcome	AC50
CCOP(O)OCC	inactive	
C#CC1(O)CCCCC1	inactive	
[CH3][Sn]([Cl])([Cl])[Cl]	inactive	
Nc1c(Cl)c(Cl)c(Cl)c(Cl)c1Cl	inactive	
COC(=O)c1ccccc1S(=O)(=O)NC(=O)Nc1nc(C)cc(C)n1	inactive	
Nc1ccccc1C(=O)OCCc1ccccc1		33.4 µM (active)
N#Cc1cccc(C#N)c1	inactive	
O=C(O)CCCc1ccc(N(CCCl)CCCl)cc1	inactive	
Nc1cc(Cl)cc(Cl)c1	inactive	
COc1ncc(F)c2nc(S(=O)(=O)Nc3c(F)cccc3F)nn12	inactive	
COC(C)(C)CCC[C@H](C)C/C=C/C(C)=C/C(=O)OC(C)C	inactive	
[CH3][Sn]([CH3])([Cl])[Cl]	inactive	
BrCBr	inactive	
CCc1cccc(C)c1N(C(=O)CCl)[C@@H](C)COC	inactive	
O=P1(NCCCl)OCCCN1CCCl (stereo not given)	inactive	
C[N+](C)(C)CC(=O)O	inactive	
C=CCc1ccc(OC(=O)Cc2ccccc2)c(OC)c1	inactive	
O=P(O)(Oc1ccccc1)Oc1ccccc1	inactive	
O=C(O)COc1ccccc1	inactive	
[Cl][Sb]([Cl])[Cl]	inactive	
Cc1ccc(N(SC(F)(Cl)Cl)S(=O)(=O)N(C)C)cc1	inactive	
O=CNC(N1CCN(C(NC=O)C(Cl)(Cl)Cl)CC1)C(Cl)(Cl)Cl (stereo not given)	inactive	
O=[N+]([O-])c1cc(C(F)(F)F)c(Cl)c([N+](=O)[O-])c1Cl	inactive	
C[C@]12CCC(=O)C(O)=C1CC[C@@H]1[C@@H]2CC[C@]2(C)C(=O)CC[C@@H]12	inactive	
CSc1nc(N=[N+]=[N-])nc(NC(C)C)n1	inactive	
O=[N+]([O-])O.O=[N+]([O-])O.[Cd]	inactive	

Test: ATG_TGFb_CIS: Attagene CIS-FACTORIAL HepG2 Assay for human Transforming Growth Factor (TGF) (AID 2282967)
Details: HepG2 Attagene CIS TGFb reporter, mRNA transcription; actives raise or lower the signal
How it was run: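 Transcript-level reporter readout: HepG2 transfectants, 24 h exposure, RNA to cDNA, reporter-specific PCR, fluorescent primer extension, capillary sizing against ROX standards. Gain- or loss-of-signal relative to DMSO.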

Structure (SMILES)	outcome
Nc1ccc(-c2ccc(N)c(N)c2)cc1N	inactive
CCOP(O)OCC	inactive
C#CC1(O)CCCCC1	inactive
O=c1[nH]c(Cl)c(Cl)cc1Cl	inactive
CCC(C)c1cc(C(C)(C)C)cc(-n2nc3ccccc3n2)c1O (stereo not given)	inactive
[CH3][Sn]([Cl])([Cl])[Cl]	inactive
Nc1c(Cl)c(Cl)c(Cl)c(Cl)c1Cl	inactive
COC(=O)c1ccccc1S(=O)(=O)NC(=O)Nc1nc(C)cc(C)n1	inactive
Nc1ccccc1C(=O)OCCc1ccccc1	inactive
N#Cc1cccc(C#N)c1	inactive
O=C(O)CCCc1ccc(N(CCCl)CCCl)cc1	inactive
Nc1cc(Cl)cc(Cl)c1	inactive
COc1ncc(F)c2nc(S(=O)(=O)Nc3c(F)cccc3F)nn12	inactive
COC(C)(C)CCC[C@H](C)C/C=C/C(C)=C/C(=O)OC(C)C	inactive
[CH3][Sn]([CH3])([Cl])[Cl]	inactive
BrCBr	inactive
CCc1cccc(C)c1N(C(=O)CCl)[C@@H](C)COC	inactive
O=P1(NCCCl)OCCCN1CCCl (stereo not given)	inactive
CC(Cc1ccc(C(C)(C)C)cc1)CN1C[C@@H](C)O[C@@H](C)C1 (stereo not given in full)	inactive
O=C(O)c1cc[c]([Hg][Cl])cc1	inactive

Structure (SMILES)	outcome
C[N+](C)(C)CC(=O)O	inactive
O=S(=O)(c1ccccc1)c1ccccc1	inactive
Clc1ccc(-c2ccccc2)cc1	inactive
CN(C)C(=O)C(c1ccccc1)c1ccccc1	inactive
C=CCc1ccc(OC(=O)Cc2ccccc2)c(OC)c1	inactive
O=P(O)(Oc1ccccc1)Oc1ccccc1	inactive
CC1CCCC1.[C-]#[O+].[C-]#[O+].[C-]#[O+].[Mn]	inactive
O=C(O)COc1ccccc1	inactive
[Cl][Sb]([Cl])[Cl]	inactive
CCC(=O)c1ccc(Cl)cc1	inactive
Cc1ccc(N(SC(F)(Cl)Cl)S(=O)(=O)N(C)C)cc1	inactive
CC1(C)CC(=O)CC(C)(C)N1[O]	inactive
SCc1ccco1	inactive
O=CNC(N1CCN(C(NC=O)C(Cl)(Cl)Cl)CC1)C(Cl)(Cl)Cl (stereo not given)	inactive
Oc1cc(Cl)ccc1Cl	inactive
O=[N+]([O-])c1cc(C(F)(F)F)c(Cl)c([N+](=O)[O-])c1Cl	inactive
C[C@]12CCC(=O)C(O)=C1CC[C@@H]1[C@@H]2CC[C@]2(C)C(=O)CC[C@@H]12	inactive
CSc1nc(N=[N+]=[N-])nc(NC(C)C)n1	inactive
O=[N+]([O-])O.O=[N+]([O-])O.[Cd]	inactive
